High-throughput results: PubChem, National Center for Advancing Translational Sciences (NCATS)
Tb PGK inh: inhibitors of T. brucei phosphoglycerate kinase. actives 0.043% (n = 380,000). Potency, µM (highest dose often 57.5 µM), actives largely listed as inhibitors. PGK/GAPDH coupled, Kinase-Glo luminescence, 60 min. P07378. AID 602233; also: nearly all actives have a fitted effect of over 60% in size
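Luminescent ATP detection (Kinase-Glo Plus) follows a 60-minute room-temperature incubation, with wells lacking PGK as controls. Buffer: 100 mM TEA (pH 7.6), 5 mM MgCl2, 0.01% Tween-20. Coupling enzyme GAPDH (100 nM final) supplies unstable 1,3-BPG in-well.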
Tb PFK inh: blocks T. brucei phosphofructokinase. O15648. T. brucei PFK, ADP-Glo luminescence. Potency, µM (highest dose often 57.5 µM), actives largely listed as inhibitors. actives 0.17% (n = 330,000). AID 485367; also: nearly all actives have a fitted effect of over 60% in size
Target sequence (O15648 whole entry, looked up): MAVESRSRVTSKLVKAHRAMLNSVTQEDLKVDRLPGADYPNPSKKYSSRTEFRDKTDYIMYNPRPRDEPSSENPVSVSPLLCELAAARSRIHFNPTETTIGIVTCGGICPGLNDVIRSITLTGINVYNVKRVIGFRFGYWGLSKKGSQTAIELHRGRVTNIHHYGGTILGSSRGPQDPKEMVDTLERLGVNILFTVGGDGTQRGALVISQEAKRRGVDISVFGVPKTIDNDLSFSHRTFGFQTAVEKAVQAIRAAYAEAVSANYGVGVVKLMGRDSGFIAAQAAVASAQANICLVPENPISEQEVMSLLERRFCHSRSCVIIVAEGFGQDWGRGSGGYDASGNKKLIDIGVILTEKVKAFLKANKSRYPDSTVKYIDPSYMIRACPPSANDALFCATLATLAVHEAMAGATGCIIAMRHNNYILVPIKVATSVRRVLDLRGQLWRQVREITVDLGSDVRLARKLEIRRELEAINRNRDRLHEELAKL
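PFK 1.25 nM, F6P 0.5 mM, ATP 0.1 mM, 0.1 M TEA pH 8.0, 5 mM MgCl2, 0.01% Tween20, 0.1% BSA; 45 min RT. ADP-Glo readout. qHTS titration up to 57 uM; curves fitted, compounds curve-classed.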
PKM2 act: PKM2 (human) enzyme activation. P14618. purified PKM2, Kinase-Glo ATP luminescence, activation; response scale: 0% is enzyme alone, no compound. Potency, µM (titrated, usually from 57.5 µM), hits mostly activators. actives 0.34% (n = 260,000). AID 1631; also: nearly all actives have a fitted effect of over 55% in size
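Kinase-Glo luminescence reports ATP generated from ADP (0.1 mM) and PEP (0.5 mM) by purified hPK-M2 after 1 h at room temperature, pH 7.2 imidazole buffer; intermediate enzyme activity allows detecting inhibitors and activators.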
Rango dissoc inh: inhibitors of RanGTP-induced Rango-importin beta complex dissociation. Biochemical FRET Rango-importin beta, RanGTP-induced dissociation. Potency, µM (doses to about 46.1 µM). O95149+P62826. actives 0.071% (n = 340,000); calls by dose curve; also: nearly all actives have a fitted effect of over 45% in size
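Rango/importin beta premix (0.1/0.25 uM final), PBS + 1 mM DTT + 0.02% Tween-20 + 0.1% BSA; cpd 5 min RT; FRET pre-read; + RanGTP-RCC1 (0.6 uM Ran, 2 mM GTP, 0.2 uM RCC1); 45 min RT; FRET post-read, ex 430, em 486/530 nm.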
Rango complex inh: inhibitors of Rango-importin beta complex formation; actives 0.031% (n = 340,000); Rango CFP/YFP FRET sensor + importin beta, 45 min; Potency, µM (top dose mostly 92.2 µM); AID 540263; calls by dose curve; also: nearly all actives have a fitted effect of over 15% in size
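FRET biosensor (snurportin 1 IBB flanked by EYFP and cerulean), 50 nM, with compound 5 min, then 0.125 microM importin beta in PBS, 1 mM DTT, 0.02% Tween-20, 0.1% BSA. CFP/YFP ratio read after 45 min at room temperature; pre-read flags interference.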
ELG1 repair inh: blocks ELG1-dependent DNA repair in HEK293T cells; HEK293T ELG1-luciferase reporter, luminescence, 16 h; DNA damage induced by 5-fluorouridine; Potency, µM (titrated, usually from 46.1 µM), usual class: inhibitors; actives 2.3% (n = 330,000); also: nearly all actives have a fitted effect of over 55% in size
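DMSO vehicle served as the neutral condition. Each well held 2,000 cells given 5-fluorouridine plus compound; after 16 hr at 37 °C/5% CO2, ONE-Glo was added and luciferase measured 30 min later.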
A number is an active result; 0 = inactive; ? = inconclusive; - = no result shown; [ ] = dose if it differs, or a comment. A selection: hits, their analogues and other compounds. The true share with any hit is near 2.4%. Unless noted, calls follow the shape of the dose curve; as a rule, active = well fitted curve in the direction sought with a large enough effect; inconclusive = small, poorly fitted or top-dose-only effect, or another doubt; inactive = no such curve, though single readings can be large; an effect the other way counts as inactive or inconclusive.

SMILES	Tb PGK inh	Tb PFK inh	PKM2 act	Rango dissoc inh	Rango complex inh	ELG1 repair inh
O=C(c1ccc(NS(=O)(=O)c2cccs2)cc1)N1CCCCC1	0	0	0	0	0	0
C#CCOCCOCCOCCNc1nc(N2CCN(C(=O)Cn3cc(CCO)nn3)CC2)nc(N2CCN(C(=O)[C@H](Cc3ccc(O)cc3)n3cc(CCO)nn3)CC2)n1	0	-	-	0	?	-
CCCn1nc(C(=O)Nc2cc(S(=O)(=O)Nc3ccc(OC)cc3)ccc2O)c2ccccc2c1=O	0	0	-	0	0	16µM
COc1cc(NC(=O)c2cc3ccccc3cc2OC)ccc1NC(=O)c1cccs1	0	0	0	0	?	14.6µM
COc1c(C)cccc1C(=O)Nc1ccc(N2CCN(C(=O)c3ccccc3C)CC2)cc1	0	0	0	0	0	10µM
Cc1ccc(Cn2c(CN3CCC(C(=O)NCCc4ccccc4)CC3)cc3ccccc32)cc1	0	-	-	-	-	-
COc1ccc(C2=NS(=O)(=O)N(C)C(C(=O)NCc3ccccc3)=C2)cc1OC	0	0	0	0	?	?
Cc1ccc(S(=O)(=O)N2CCOCC2)cc1N/N=C(\C#N)c1nc2ccccc2[nH]1	0	0	0	?	?	8.2µM
COc1cc(OC)cc(-n2c(=O)c3ccccc3n(CC(=O)NCCc3ccc(OC)c(OC)c3)c2=O)c1	0	-	-	-	-	-
CC(=O)Nc1ccc(S(=O)(=O)NCC(=O)OCC(=O)N2CCCCCC2)cc1	0	0	-	0	0	0
Cc1nnc(SCC(=O)NCc2ccc(N(C)C)cc2)c2nn(-c3ccccc3)c(C)c12	0	-	-	-	-	-
Cc1cc(Nc2ccc(F)cc2)nc(-n2nc(C)cc2C)n1	0	-	-	-	-	-
CCOC(=O)c1cnc(-n2cc(C)cn2)nc1Nc1ccccc1OC	0	0	0	0	0	5.17µM
COc1ccc(-c2oc3ncn(CCN4CCOCC4)c(=N)c3c2-c2ccc(OC)cc2)cc1	0	0	0	0	0	21µM
COc1cccc(-c2nc(NCC3CCCO3)c3ccccc3n2)c1O (stereo not drawn)	0	0	0	0	0	?
N=c1c(C(=O)NCCc2ccccc2)cc2c(=O)n3ccccc3nc2n1Cc1ccco1	0	0	0	?	?	21µM
CCc1ccc(C(=O)N2CCN(c3ccc(NC(=O)c4cccnc4)cc3)CC2)cc1	0	0	0	0	0	23µM
COc1cccc(C(=O)Nc2ccc(-c3cn4cccnc4n3)cc2)c1OC	0	-	-	-	-	-
Cc1c(C(=O)Nc2ccc(S(=O)(=O)N3CCOCC3)cc2)cccc1[N+](=O)[O-]	0	0	0	0	0	0
CN(C)S(=O)(=O)c1ccc(NC(=O)CSc2nnc(-c3ccco3)n2N)cc1	0	0	-	0	0	?
O=C(c1ccc2c(c1)OCCO2)C1CCN(S(=O)(=O)c2ccccc2F)CC1	0	0	0	0	0	0
COc1cc(/C=C/C(=O)c2ccc3c(c2)OCO3)cc(OC)c1OC	0	0	-	0	?	16.4µM
CCOc1ccc(CNC(=O)c2cc3c(=O)oc4ccc(C)cc4c3s2)cc1	0	-	-	-	-	-
COc1cccc(N/C(=N/C(=S)Nc2ccc(C)cc2C)Nc2nc(C)cc(C)n2)c1	0	0	0	0	0	25.9µM
CN(CCOC(=O)/C=C/c1ccco1)Cc1ccccc1	11µM	?	?	0	0	0
SMILES	Tb PGK inh	Tb PFK inh	PKM2 act	Rango dissoc inh	Rango complex inh	ELG1 repair inh
CCOc1ccc(-c2nnc3ccc(SCC(=O)N4CCCCC4)nn23)cc1	0	0	0	0	0	?
COc1ccc(CNC(=O)CN2CCN(S(=O)(=O)c3c(C)c(C)cc(C)c3C)CC2)cc1OC	0	0	-	0	0	7.3µM
CC(C)(C)[C@H]1COC(=O)[C@H](NC(=O)OCC2c3ccccc3-c3ccccc32)C/C=C\C[C@@H](CC(=O)N(CCO)Cc2ccccc2)C(=O)N1	0	0	-	0	0	10µM
N=c1ccn(Cc2ccccc2Cl)cc1	0	0	0	0	0	0
COC(=O)c1cc2n(n1)CCN(Cc1cccc(OC)c1)C2=O	0	0	20µM	0	0	?
C[C@H](CO)N1C[C@H](C)[C@@H](CN(C)S(C)(=O)=O)Oc2ccc(NC(=O)C3CC3)cc2C1=O	0	0	-	0	0	?
O=C1CCC2(CCCCC2)N1	0	-	-	?	0	-
CCc1ccccc1NC(=O)N1CC(C)Sc2ccccc21 (stereo not drawn)	0	-	-	-	-	-
Cn1nc(C(C)(C)C)cc1C(=O)NCc1cc(F)cc2c1OCOC2	0	0	0	0	0	2.6µM
NC(N)=Nc1ccc(C=C2C=Cc3ccccc32)cc1	0	-	-	0	0	-
Cc1ccc(S(=O)(=O)c2nnn3c2nc(N2CCOCC2)c2sccc23)cc1C	0	-	-	-	-	-
Cc1ccc(CN2CCN(Cc3cccn3-c3nccs3)CC2CCO)cc1 (stereo not drawn)	0	0	0	0	0	0
C=CCn1c(SCC(=O)NCc2ccc3c(c2)OCO3)nc2scc(-c3ccc(F)cc3)c2c1=O	0	0	0	0	0	15µM
CC(C)(C)OC(=O)C[C@@H]1C/C=C\C[C@@H](CC(=O)N(CCO)Cc2ccccc2)C(=O)N[C@@H](c2ccccc2)COC1=O	0	0	-	0	0	15µM
Cc1cc(NC(=O)CSc2nnc(-c3ccccc3)o2)no1	0	0	0	0	0	?
C=CCC[C@@H](Cc1ccc(F)cc1)C(=O)OC[C@@H](NC(=O)[C@@H](CC=C)CC(=O)N(CCO)Cc1ccccc1)c1ccccc1	0	0	-	0	0	21µM
O=C(CN1CCN(S(=O)(=O)c2ccc(Cl)cc2)CC1)c1ccc(O)c(O)c1	?	0	-	0	0	0
O=C(COC(=O)c1c(F)cccc1F)NC(=O)NCc1ccccc1	0	-	-	-	-	-
Cc1cc(C)n(-c2nc(NC(C)C)nc(NC(C)C)n2)n1	0	0	0	0	0	2.9µM
CCc1ccc(-c2nc(CN3CCC(C(=O)N4CCN(c5ccccc5)CC4)CC3)c(C)o2)cc1	0	0	0	0	0	?
O=C(CSc1nc(-c2ccccc2)cs1)NC(=O)NCc1ccco1	-	0	0	0	0	18µM
Cc1c(/C=N/NC(=O)c2cccnc2)c2ccccn2c1C(=O)c1ccc(F)cc1	-	0	0	-	-	18.4µM
COc1ccc2oc(=O)c(-c3csc(Nc4ccc(O)cc4)n3)cc2c1	0	0	0	0	0	9.2µM
COc1cccc(-n2c(C)nc3c(cnn3-c3ccc(C)c(C)c3)c2=O)c1	0	-	-	-	-	-
COC(=O)[C@@]12CCCCN1[C@H](c1ccc(-c3ccc(F)cc3)cc1)[C@@H]1C(=O)N(C)C(=O)[C@@H]12	0	0	-	0	0	0
Cc1ccc2nc(CSc3nnc(Nc4ccccc4C)s3)cc(=O)n2c1	0	0	0	0	0	26µM
CC1C/C(=C/c2ccccn2)C(=O)/C(=C/c2ccccn2)C1 (stereo not drawn)	0	0	?	0	0	4.6µM
